Targets with a hit are over-represented here; the source holds about 8,800 in all. About 0.5% of all pairs of compound and target were hits. Values without a mark were called inactive.

Experiment in all cases: log2 fold change, soluble protein after heating vs DMSO (PISA); higher = thermal stabilisation; K562 lysate, 10 uM; active = over 0.2 and 3.5 SD of the protein, either way, in both replicates (recomputed)
Compound in one assay: CN1CC[C@H](c2c(O)cc(O)c3c(=O)cc(-c4ccccc4Cl)oc23)[C@H](O)C1 [alvocidib]
A digest of the protocol:
(§1)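 Soluble protein was defined as the supernatant remaining after 21,000xg for 90 min, following pooling of heated aliquots and adjustment to 0.5% NP-40 at 4°C. Before that, crude K562 extract at 1 mg/mL protein in PBS pH 7.4 with 1 mM MgCl2 was treated with 10 μM compound for 30 min and heated for 3 min across 48°C-58°C. Quantification used TMTpro 16plex LC-MS/MS with channel sums equalised, and values are log-two fold changes in thermal stability relative to solvent controls from duplicates.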

Compound in a further assay: CN1CCc2c(c3ccccc3n2Cc2ccc(C(=O)NO)cc2)C1 [Tubastatin A]
In outline: as §1

Compound in assay [1]: CNC(=O)C1=CC=CC=C1NC2=NC(=NC=C2Cl)NC3=C(C=C(C=C3)N4CCOCC4)OC
A digest of the protocol:
as §1

Compound in a further assay: CNC(=O)c1ccc(Nc2ncc(C(F)(F)F)c(NCc3nccnc3N(C)S(C)(=O)=O)n2)cc1 [defactinib]
In outline: as §1

Compound in assay [2]: CNc1nc(-c2ccc3c(N)n[nH]c3c2)cc(N2C[C@@H](C(=O)NC3CCCCC3)CC[C@H]2C)n1
In outline:
as §1

Compound in another assay: COC(=O)N[C@@H](C)CNc1nccc(-c2cn(C(C)C)nc2-c2cc(Cl)cc(NS(C)(=O)=O)c2F)n1 [encorafenib]
In outline:
as §1

Compound in assay [3]: COC(=O)[C@H](CCSC)NC(=O)C1=C(C=C(C=C1)NC[C@H](CS)N)C2=CC=CC=C2
In outline: as §1

Compound in a further assay: COc1cc(Nc2ncc3c(n2)-c2ccc(Cl)cc2C(c2c(F)cccc2OC)=NC3)ccc1C(=O)O [alisertib]
In outline:
as §1

Compound in assay [4]: COc1cc2nc(-c3cc(F)ccc3O)nc(N[C@@H]3CNC[C@H]3C(C)(C)O)c2cc1OC
In outline:
as §1

Compound in the next assay: COc1cc2ncnc(Nc3ccc(F)c(Cl)c3)c2cc1OCCCN1CCOCC1 [gefitinib]
In outline:
as §1

Sequence of UniProt P50995 (P50995 whole entry, looked up): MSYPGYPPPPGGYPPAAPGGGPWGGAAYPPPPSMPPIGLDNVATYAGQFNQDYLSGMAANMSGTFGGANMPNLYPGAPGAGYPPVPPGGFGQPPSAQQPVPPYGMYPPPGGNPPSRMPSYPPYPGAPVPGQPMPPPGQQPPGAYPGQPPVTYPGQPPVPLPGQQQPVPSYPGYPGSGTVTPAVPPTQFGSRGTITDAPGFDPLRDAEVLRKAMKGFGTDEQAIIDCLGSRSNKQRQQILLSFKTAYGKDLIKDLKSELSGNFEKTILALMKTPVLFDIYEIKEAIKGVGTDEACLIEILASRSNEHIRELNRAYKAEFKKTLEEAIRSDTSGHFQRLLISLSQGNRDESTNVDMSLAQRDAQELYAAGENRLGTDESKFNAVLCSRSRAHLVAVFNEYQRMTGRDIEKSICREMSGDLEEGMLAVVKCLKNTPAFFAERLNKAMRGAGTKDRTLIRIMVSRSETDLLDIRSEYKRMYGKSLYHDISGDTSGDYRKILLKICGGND
Sequence of UniProt O43182 (O43182 whole entry, looked up): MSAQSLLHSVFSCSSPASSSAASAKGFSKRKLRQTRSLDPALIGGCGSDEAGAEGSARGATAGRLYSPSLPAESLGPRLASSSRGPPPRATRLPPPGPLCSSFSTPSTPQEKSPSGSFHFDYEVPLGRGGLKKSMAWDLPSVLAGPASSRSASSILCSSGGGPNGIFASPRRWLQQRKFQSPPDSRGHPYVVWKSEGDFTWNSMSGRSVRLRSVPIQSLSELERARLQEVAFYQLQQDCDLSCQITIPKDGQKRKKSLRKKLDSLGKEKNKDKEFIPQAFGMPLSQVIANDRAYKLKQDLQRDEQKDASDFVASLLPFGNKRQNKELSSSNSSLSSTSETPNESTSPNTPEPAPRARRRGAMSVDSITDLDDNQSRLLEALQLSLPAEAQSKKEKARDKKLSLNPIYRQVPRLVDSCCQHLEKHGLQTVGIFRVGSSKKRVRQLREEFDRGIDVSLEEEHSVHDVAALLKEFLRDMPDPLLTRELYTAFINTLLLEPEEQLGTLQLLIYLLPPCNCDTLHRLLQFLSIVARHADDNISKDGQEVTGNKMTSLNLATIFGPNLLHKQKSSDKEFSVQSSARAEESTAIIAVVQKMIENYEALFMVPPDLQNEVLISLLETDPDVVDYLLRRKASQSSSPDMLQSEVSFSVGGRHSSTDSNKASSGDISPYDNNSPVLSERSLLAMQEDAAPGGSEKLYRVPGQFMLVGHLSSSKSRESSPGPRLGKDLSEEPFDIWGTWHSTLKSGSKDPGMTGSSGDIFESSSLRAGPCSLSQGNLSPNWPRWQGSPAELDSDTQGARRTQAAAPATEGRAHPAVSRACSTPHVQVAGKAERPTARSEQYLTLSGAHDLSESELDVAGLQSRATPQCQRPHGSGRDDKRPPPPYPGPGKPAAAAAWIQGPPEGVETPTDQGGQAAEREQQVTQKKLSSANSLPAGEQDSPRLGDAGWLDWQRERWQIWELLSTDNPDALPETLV
Sequence of UniProt Q12797 (Q12797 whole entry, looked up): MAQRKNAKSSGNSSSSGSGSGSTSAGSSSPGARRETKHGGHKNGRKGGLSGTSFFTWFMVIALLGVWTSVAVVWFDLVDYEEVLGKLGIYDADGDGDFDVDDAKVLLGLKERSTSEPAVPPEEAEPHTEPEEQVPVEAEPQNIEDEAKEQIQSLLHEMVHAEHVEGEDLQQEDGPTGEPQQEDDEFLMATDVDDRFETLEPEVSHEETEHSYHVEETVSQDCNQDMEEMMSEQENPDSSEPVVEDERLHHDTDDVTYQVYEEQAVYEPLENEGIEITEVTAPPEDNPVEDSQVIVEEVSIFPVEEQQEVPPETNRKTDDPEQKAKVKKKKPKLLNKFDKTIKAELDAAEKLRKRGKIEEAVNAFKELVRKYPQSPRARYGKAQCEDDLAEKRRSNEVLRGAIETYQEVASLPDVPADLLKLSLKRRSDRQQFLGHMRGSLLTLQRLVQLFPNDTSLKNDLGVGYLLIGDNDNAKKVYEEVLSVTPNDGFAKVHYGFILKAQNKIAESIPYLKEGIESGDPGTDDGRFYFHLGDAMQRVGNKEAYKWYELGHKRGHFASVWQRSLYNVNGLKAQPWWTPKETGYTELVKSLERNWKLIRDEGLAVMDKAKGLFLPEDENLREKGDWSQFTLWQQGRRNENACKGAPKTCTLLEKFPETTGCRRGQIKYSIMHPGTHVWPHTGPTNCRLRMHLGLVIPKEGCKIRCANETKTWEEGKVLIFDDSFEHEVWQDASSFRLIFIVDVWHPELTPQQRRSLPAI
Sequence of UniProt O00170 (O00170 whole entry, looked up): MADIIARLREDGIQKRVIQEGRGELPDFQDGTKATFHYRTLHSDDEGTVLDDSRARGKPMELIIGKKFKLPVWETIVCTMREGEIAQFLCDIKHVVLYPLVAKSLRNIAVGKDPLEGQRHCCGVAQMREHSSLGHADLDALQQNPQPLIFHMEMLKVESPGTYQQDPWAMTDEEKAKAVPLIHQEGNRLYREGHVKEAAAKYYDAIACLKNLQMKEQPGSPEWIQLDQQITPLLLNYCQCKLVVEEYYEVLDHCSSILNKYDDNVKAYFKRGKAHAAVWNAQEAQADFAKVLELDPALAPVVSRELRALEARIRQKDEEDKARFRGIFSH
Sequence of UniProt P42330 (P42330 whole entry, looked up): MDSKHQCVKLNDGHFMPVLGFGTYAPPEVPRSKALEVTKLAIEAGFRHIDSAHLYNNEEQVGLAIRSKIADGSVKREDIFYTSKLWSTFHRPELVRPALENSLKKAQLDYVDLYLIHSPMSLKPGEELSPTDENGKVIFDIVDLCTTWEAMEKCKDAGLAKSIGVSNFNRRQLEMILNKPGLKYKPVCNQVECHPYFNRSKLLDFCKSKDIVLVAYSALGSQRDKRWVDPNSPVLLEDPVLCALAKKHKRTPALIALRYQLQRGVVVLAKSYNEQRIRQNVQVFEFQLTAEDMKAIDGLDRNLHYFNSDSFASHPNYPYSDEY
Sequence of UniProt Q8N6T3 (Q8N6T3 whole entry, looked up): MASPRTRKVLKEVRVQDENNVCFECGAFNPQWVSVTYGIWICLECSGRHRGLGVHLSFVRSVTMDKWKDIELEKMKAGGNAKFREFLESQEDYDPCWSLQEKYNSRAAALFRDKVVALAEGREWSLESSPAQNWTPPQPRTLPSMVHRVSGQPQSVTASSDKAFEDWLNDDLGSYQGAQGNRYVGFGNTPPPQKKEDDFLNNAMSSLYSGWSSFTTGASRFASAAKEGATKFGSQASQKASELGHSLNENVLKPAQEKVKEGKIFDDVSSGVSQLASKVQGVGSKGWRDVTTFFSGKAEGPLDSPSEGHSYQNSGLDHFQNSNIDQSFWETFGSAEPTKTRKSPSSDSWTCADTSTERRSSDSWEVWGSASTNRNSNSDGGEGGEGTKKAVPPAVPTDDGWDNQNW
Sequence of UniProt Q9UH62 (Q9UH62 whole entry, looked up): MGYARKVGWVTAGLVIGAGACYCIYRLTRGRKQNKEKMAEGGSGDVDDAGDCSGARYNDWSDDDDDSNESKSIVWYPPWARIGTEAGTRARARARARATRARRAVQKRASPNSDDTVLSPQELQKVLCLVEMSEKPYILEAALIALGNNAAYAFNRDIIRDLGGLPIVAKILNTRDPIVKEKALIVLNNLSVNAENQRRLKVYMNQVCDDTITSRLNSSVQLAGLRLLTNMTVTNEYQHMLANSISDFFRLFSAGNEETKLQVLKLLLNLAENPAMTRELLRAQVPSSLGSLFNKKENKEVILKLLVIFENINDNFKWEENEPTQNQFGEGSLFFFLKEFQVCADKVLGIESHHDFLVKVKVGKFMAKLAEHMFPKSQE
Sequence of UniProt O75843 (O75843 whole entry, looked up): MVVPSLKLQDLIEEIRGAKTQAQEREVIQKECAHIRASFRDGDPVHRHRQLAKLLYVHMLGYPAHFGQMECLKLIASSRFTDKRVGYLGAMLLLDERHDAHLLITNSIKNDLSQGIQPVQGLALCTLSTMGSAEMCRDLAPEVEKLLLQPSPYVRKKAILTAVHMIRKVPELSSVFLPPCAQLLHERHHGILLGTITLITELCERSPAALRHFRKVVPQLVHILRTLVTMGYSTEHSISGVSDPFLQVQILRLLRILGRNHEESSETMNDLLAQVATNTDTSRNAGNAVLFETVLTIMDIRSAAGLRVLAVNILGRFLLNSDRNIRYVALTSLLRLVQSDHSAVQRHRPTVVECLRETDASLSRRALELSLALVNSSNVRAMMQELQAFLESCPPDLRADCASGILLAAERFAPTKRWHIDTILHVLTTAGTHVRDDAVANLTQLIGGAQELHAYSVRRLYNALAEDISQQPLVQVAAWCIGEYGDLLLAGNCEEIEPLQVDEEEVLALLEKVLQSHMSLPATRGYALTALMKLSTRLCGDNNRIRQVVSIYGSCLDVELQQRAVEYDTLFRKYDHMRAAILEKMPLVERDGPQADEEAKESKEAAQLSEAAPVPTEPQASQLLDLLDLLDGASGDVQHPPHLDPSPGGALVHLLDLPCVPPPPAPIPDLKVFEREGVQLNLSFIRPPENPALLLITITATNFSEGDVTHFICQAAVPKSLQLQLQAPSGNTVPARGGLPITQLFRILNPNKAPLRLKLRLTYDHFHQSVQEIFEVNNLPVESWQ
Sequence of UniProt P16219 (P16219 whole entry, looked up): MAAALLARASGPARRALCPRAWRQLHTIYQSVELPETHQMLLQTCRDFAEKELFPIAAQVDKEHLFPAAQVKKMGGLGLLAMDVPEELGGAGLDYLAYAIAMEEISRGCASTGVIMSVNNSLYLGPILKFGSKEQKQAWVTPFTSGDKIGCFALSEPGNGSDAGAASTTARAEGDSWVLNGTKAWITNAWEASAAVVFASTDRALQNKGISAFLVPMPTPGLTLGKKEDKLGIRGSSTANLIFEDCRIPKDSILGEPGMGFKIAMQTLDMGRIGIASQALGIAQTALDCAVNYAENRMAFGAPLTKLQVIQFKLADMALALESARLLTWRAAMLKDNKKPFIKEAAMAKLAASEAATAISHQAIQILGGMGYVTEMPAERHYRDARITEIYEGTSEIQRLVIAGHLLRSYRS

As to ARHGAP6 (UniProt O43182), the log2 fold change with alvocidib is 0.003; in the assay with Tubastatin A, -0.201; in [1], 0.129; with defactinib, 0.012; in assay [2] it was -0.017; with encorafenib it was 0.06. The log2 fold change in assay [3] is 0.063; with alisertib it was 0.017; in assay [4], -0.012; with gefitinib it was -0.069.

Consider ARFGAP1 (UniProt Q8N6T3), for which the log2 fold change in the assay with alvocidib was -0.001; with Tubastatin A it was -0.008; in assay [1], 0.105; with defactinib it was 0.115; in assay [2] it was 0.025; in the assay with encorafenib, 0.355. For the same target, the log2 fold change in [3] was -0.054; with alisertib, 0.245; in [4], 0.097; in the assay with gefitinib, 0.209.

With AKR1C3 (UniProt P42330), the log2 fold change with alvocidib was 0.026; in the assay with Tubastatin A, 0.073; in [1], -0.052; with defactinib, 0.017; in assay [2], -0.211; in the assay with encorafenib, -0.026. Also, the log2 fold change in assay [3] was 0.022; with alisertib, 0.056; in assay [4] it was 0.028; with gefitinib, -0.003.

Regarding ALDH1L2 (UniProt Q3SY69), the log2 fold change in the assay with alvocidib was -0.04; with Tubastatin A, -0.03; in assay [1] it was -0.028; with defactinib it was -0.04; in [2], -0.021; in the assay with encorafenib, -0.002. Besides, the log2 fold change in assay [3] was 0.288 (active); in the assay with alisertib it was -0.039; in assay [4], 0.039; with gefitinib it was 0.017.

As to ACADS (UniProt P16219), the log2 fold change in the assay with alvocidib is -0.011; in the assay with Tubastatin A, -0.003; in assay [1], 0.019; with defactinib, -0.011; in [2], 0.014; with encorafenib, -0.034. Besides, the log2 fold change in assay [3] is 0.071; with alisertib, -0.003; in assay [4], -0.037; with gefitinib, -0.023.

Consider AKR1C2 (UniProt P52895), for which the log2 fold change in the assay with alvocidib was -0.06; in the assay with Tubastatin A, 0.061; in [1], -0.021; in the assay with defactinib, -0.05; in assay [2], -0.151; with encorafenib, -0.012. Also, the log2 fold change in assay [3] is 0.018; with alisertib it was 0.002; in [4], 0.004; in the assay with gefitinib, -0.082.

Regarding AP1G2 (UniProt O75843), the log2 fold change with alvocidib is 0.04; in the assay with Tubastatin A, -0.099; in [1], 0.068; with defactinib, -0.006; in assay [2], 0.036; with encorafenib, -0.03. Further, the log2 fold change in assay [3] was -0.015; with alisertib, 0.037; in assay [4], 0.056; in the assay with gefitinib, 0.03.

Turning to ARMCX3 (UniProt Q9UH62), the log2 fold change in the assay with alvocidib is 0.022; with Tubastatin A it was -0.061; in [1] it was -0.018; in the assay with defactinib it was 0.017; in [2] it was 0.026; with encorafenib it was -0.006. For the same target, the log2 fold change in assay [3] is 0.015; with alisertib, 0.055; in assay [4] it was 0.042; with gefitinib it was -0.053.

For ADAR isoform 4 (UniProt P55265), the log2 fold change with alvocidib is -0.004; in the assay with Tubastatin A it was -0.167; in [1] it was 0.012; with defactinib, 0.054; in [2], -0.001; with encorafenib, 0.052. Moreover, the log2 fold change was -0.041 in assay [3], 0.045 with alisertib, 0.013 in assay [4] and 0.02 in the assay with gefitinib.

With ASPH (UniProt Q12797), the log2 fold change with alvocidib was -0.012; with Tubastatin A, 0.018; in assay [1] it was -0.01; with defactinib, 0.023; in assay [2], -0.006; in the assay with encorafenib it was 0.018. Moreover, the log2 fold change in assay [3] was -0.047; with alisertib, 0.042; in assay [4] it was -0.025; with gefitinib, -0.041.

On to APEX1 (UniProt P27695), for which the log2 fold change with alvocidib is 0.13; in the assay with Tubastatin A, -0.07; in assay [1], 0.006; with defactinib, 0.023; in assay [2], 0.038; with encorafenib it was -0.024. The log2 fold change in [3] was 0.076; with alisertib, 0; in [4] it was -0.019; in the assay with gefitinib, -0.064.

AIP (UniProt O00170): the log2 fold change with alvocidib was 0.164; with Tubastatin A, 0.003; in [1], 0.037; with defactinib, 0.004; in assay [2] it was 0.015; in the assay with encorafenib it was -0.008. In addition, the log2 fold change in assay [3] is 0.043; with alisertib, -0.039; in assay [4] it was -0.002; with gefitinib, -0.032.

ANXA11 (UniProt P50995): the log2 fold change in the assay with alvocidib is -0.025; with Tubastatin A, 0.017; in assay [1], 0.009; with defactinib, -0.012; in [2], -0.019; in the assay with encorafenib it was -0.004. The log2 fold change in [3] was 0.027; with alisertib, 0.015; in [4], -0.015; with gefitinib, -0.014.

Source of the values: the supplement of paper PMC10849652.
